The whole screen tested about 420,000 compounds, of which about 50,000 (12%) were called active. Inconclusive results (about 26%) are left out. The sample holds actives, similar compounds and a random draw of the others, so the mix is not that of the screen. Values without a mark were called inactive. Calls follow the shape of the dose curve; as a rule, active = well fitted inhibition curve with a large enough effect; inconclusive = small, poorly fitted or top-dose-only effect; inactive = flat fitted curve, though single readings scatter.
% is scaled to controls: 0 for no effect and ±100 for the full control effect; potency is read from the fitted curve at half-maximal effect.

The nature of this assay: qHTS for Inhibitors of human tyrosyl-DNA phosphodiesterase 1 (TDP1): qHTS in cells in presence of CPT. Also: nearly all actives have a fitted effect of over 55% in size. The conditions noted are these: chicken DT40 Tdp1-/-;hTDP1 cells + 20 nM CPT, ATP luminescence, 48 h; series mostly up to 46.2 µM; activity change, negative = growth inhibition: at the top concentration. Put shortly:
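Chicken DT40 Tdp1-/- cells complemented with human TDP1, 400 cells/well, exposed to compounds plus 20 nM camptothecin for at least 48 h at 37 C; viability read as ATP content by CellTiter-Glo luminescence.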
For `CC1CCCN(CC(=O)Nc2cc(Cl)ccc2Oc2ccccc2)C1` (stereo not drawn), the Potency was 25.9 µM (active).

With `COc1cc(NC(=O)CSc2nnc3ccc(-c4ccncc4)nn23)cc(OC)c1`, the “activity change, negative = growth inhibition” value was -4.16%.

On to `COc1ccc(S(=O)(=O)N2CCC(C(=O)NCCC(=O)NCCc3cccc(F)c3)CC2)cc1`, for which the “activity change, negative = growth inhibition” value was -23.3%.

Consider `Nc1nc(SCC(=O)NN(c2ccccc2)c2ccccc2)n[nH]1`, for which the “activity change, negative = growth inhibition” value is -13.5%.

For `OC(CBr)C[n+]1cccc2cc(Br)ccc21` (stereo not drawn), the Potency was 4.47 µM (active).

Take `CCCN1CCN(CCCNC(=O)Cn2nc(CC)n3c(cc4occc43)c2=O)CC1`: the “activity change, negative = growth inhibition” value was -3.5%.

On to `Cc1cc(C(=O)Nc2nnc(C3CC3)s2)c(C)s1`, for which the “activity change, negative = growth inhibition” value is 1.29%.

Take `Cc1cc(C)c(C(N)=O)c(Cl)n1`: the “activity change, negative = growth inhibition” value was -4.65%.

Turning to `Cc1ccc(NC(=O)c2sccc2C)cc1[N+](=O)[O-]`, the “activity change, negative = growth inhibition” value is 5.4%.

As for `CCOc1ccccc1C(=O)Nc1ccc2c(c1)N(C)C(=O)c1ccccc1S2`, the Potency is 4.61 µM (active).

On to `COc1cc(CN2CCC(C(N)=O)CC2)ccc1OCc1ccccc1`, for which the “activity change, negative = growth inhibition” value is -6.41%.

On to `COC(=O)c1cc(NC(=O)c2sc3ccccc3c2Cl)cc(C(=O)OC)c1`, for which the “activity change, negative = growth inhibition” value was -28.5%.

Take `Cc1cc(C(=O)N/N=C/c2ccccc2[N+](=O)[O-])c(C)o1`: the “activity change, negative = growth inhibition” value is -1.02%.

On to `CCOc1ccc(C(=O)Nc2ccc3nc4c(c(Nc5ccccc5OC)c3c2)CCCC4)cc1`, for which the Potency was 4.11 µM (active).

In the case of `CCc1nc2ccc(C(=O)N(C)CCN(C)C)cn2c1N(CC)CCOC`, the “activity change, negative = growth inhibition” value was 5.06%.

For `Cc1cccc2sc(N(CCCN(C)C)C(=O)CCS(=O)(=O)c3ccccc3)nc12`, the Potency is 1.84 µM (active).

With `Cn1cccc1/C=N/NC(=O)CNc1cccc2ccccc12`, the “activity change, negative = growth inhibition” value is 4.64%.

Regarding `Cc1cccc(C(=O)OC(C)C(=O)NC2CCCc3ccccc32)c1O` (stereo not drawn), the “activity change, negative = growth inhibition” value is 4.8%.

`COCC(=O)N=Nc1c(O)[nH]c2ccccc12`: the “activity change, negative = growth inhibition” value was -21.3%.

Take `Cc1ccc(N2C(=O)CC(N3CCSCC3)C2=O)c(C)c1` (stereo not drawn): the “activity change, negative = growth inhibition” value was 5.52%.

With `Fc1ccc2[nH]c3c(N4CCSCC4)ncnc3c2c1`, the Potency is 11.6 µM (active).

For `CC(=O)Nc1cccc(C(=O)OCC(=O)Nc2nnc(-c3ccccc3)o2)c1`, the “activity change, negative = growth inhibition” value is -1.76%.

In the case of `Cc1cc(C(=O)N/N=C/c2ccccn2)c2ccccc2n1`, the “activity change, negative = growth inhibition” value was 1.01%.

`NC(=O)C1(N2CCCC2)CCN(Cc2ccccc2)CC1`: the “activity change, negative = growth inhibition” value is -5.42%.

Regarding `Cc1cccc(NC(=S)N(CCN(C)C)C(C)c2ccco2)c1` (stereo not drawn), the “activity change, negative = growth inhibition” value was -17.4%.

As for `NS(=O)(=O)c1ccc(NC(=O)CSc2nnc3c(n2)[nH]c2ccccc23)cc1`, the “activity change, negative = growth inhibition” value is -21.2%.

`O=C(Nc1ccc([N+](=O)[O-])cc1)c1cnn2c1NC(=C1CC1)C=C2C(F)F`: the Potency entry was “inactive”.

Turning to `COc1ccc(Sc2nc(-c3ccccc3)ncc2OC)cc1`, the “activity change, negative = growth inhibition” value is -28.6%.

As for `CCOC(=O)CNc1nc(Cl)nc(Nc2ccc(OC)cc2OC)n1`, the “activity change, negative = growth inhibition” value was -6.66%.

On to `COc1cc(/C=N/N=C(\N)c2nonc2N)cc(OC)c1OC`, for which the “activity change, negative = growth inhibition” value is -16.6%.

On to `N#Cc1c(NC(=O)C2CC(Cl)=CCC2C(=O)O)sc2c1CCCCC2` (stereo not drawn), for which the “activity change, negative = growth inhibition” value is 20.2%.

Turning to `COc1ccc(-n2c(=O)c3ccccc3n(Cc3ccccc3Cl)c2=O)cc1`, the “activity change, negative = growth inhibition” value was -12.9%.

As for `Cc1nnc(SCC(=O)N/N=C/c2cn(-c3ccccc3)nc2-c2ccc(F)cc2)n1-c1ccccc1`, the “activity change, negative = growth inhibition” value was -12.7%.

Take `COc1ccccc1C(=O)N(C1=NC(C)CS1)c1ccc(Cl)cc1` (stereo not drawn): the “activity change, negative = growth inhibition” value was -28.9%.

For the molecule `CCOC(=O)/C=c1\s/c(=C\c2ccc(C#N)cc2)c(=O)n1CC(=O)Nc1cccc(C)c1C`, the Potency is 1.3 µM (active).

Turning to `CC[C@]12c3[nH]c4ccc(OC)cc4c3CCN1C(=O)C(CC(=O)NCc1ccco1)C[C@@H]2C(=O)N1CCN(C(=O)C2CC2)CC1` (stereo partly drawn), the “activity change, negative = growth inhibition” value was -10%.

As to `CCOC(=O)C1CCN(Cc2c(C(=O)N3CCOCC3)nc3c(C)cccn23)CC1`, the “activity change, negative = growth inhibition” value is 2.99%.

With `CCN1C(=O)[C@H]2[C@@H](c3ccc(SC4CCCCC4)c(OC)c3)N[C@@](Cc3ccccc3)(C(=O)OC)[C@H]2C1=O`, the Potency was 16.4 µM (active).

Turning to `COc1cccc(NC(=O)C2C(c3ccccc3)C2(Cl)Cl)c1` (stereo not drawn), the Potency was 29.1 µM (active).

For `CC(CCc1ccccc1)NC(=O)COC(=O)c1ccc(F)cc1` (stereo not drawn), the “activity change, negative = growth inhibition” value is 3.85%.

Turning to `O=C(CSc1ncnc2scc(-c3ccccc3)c12)NCc1ccc2c(c1)OCO2`, the “activity change, negative = growth inhibition” value is -4.93%.

Take `COc1ccccc1OCCCn1c(-c2ccc(Cl)cc2)nc2ccccc2c1=O`: the “activity change, negative = growth inhibition” value was -1.91%.

With `CCN(C(=O)Cn1c(=O)nc(-c2ccccc2)c2cc(Cl)ccc21)c1cccc(C)c1`, the “activity change, negative = growth inhibition” value is 11.6%.

In the case of `COc1cc(OC)c(/C=C/c2ccnc3ccccc23)c(OC)c1`, the Potency is 10 µM (active).

For the molecule `COc1ccc(Nc2cc(=O)oc3ccccc23)cc1`, the Potency was 2.91 µM (active).

For the molecule `Cc1ccsc1C(=O)NNC(=O)COc1ccc(Br)cc1`, the Potency entry was “inactive”.

For the molecule `CCNC(=S)N1CCN(S(=O)(=O)c2ccc(Cl)s2)CC1`, the “activity change, negative = growth inhibition” value is -23.7%.

As for `Cc1c(NC(=O)C(C)OC(=O)c2ccccc2O)c(=O)n(-c2ccccc2)n1C` (stereo not drawn), the “activity change, negative = growth inhibition” value was -25%.

On to `O=C1COc2c1ccc(O)c2O`, for which the “activity change, negative = growth inhibition” value is -24.3%.

Take `Cc1ccc(C(=O)NCC(=O)OCC(=O)NC2CCCCCCC2)cc1`: the “activity change, negative = growth inhibition” value is 2.91%.

Consider `CC(=O)c1ccccc1NC(=O)C1CC(=O)N(c2ccc3c(c2)OCCO3)C1` (stereo not drawn), for which the “activity change, negative = growth inhibition” value is 0.743%.

As to `COc1ccc(NC(=O)CSc2nnc(-c3ccccc3F)n2C2CC2)cc1S(N)(=O)=O`, the “activity change, negative = growth inhibition” value was 2.75%.

As to `CCOC(=O)c1csc(NC(=O)c2ccc(S(=O)(=O)N3CCCC3)cc2)n1`, the “activity change, negative = growth inhibition” value was -29%.

These data come from PubChem BioAssay AID686979 (National Center for Advancing Translational Sciences (NCATS), 2013).
